Molecules are shown by their SMILES. Screen size: about 200,000 compounds; about 80 (0.04%) were called active. Many of the other results were omitted from the sample, so actives are more common in it than they were. Unmarked numbers belong to inactive results.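 Rule for the calls: active = activation above the mean across all tested compounds plus 3 SD, cutoff set per campaign (cut at about 5.5% in these data); inactive = the rest.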

The experiment is described as follows: Hsp70 transcriptional activators, primary screen, cell-based, HeLa, Hsp70 promoter luciferase, luminescence, 10 µM (AID 1203).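 Note: 100% = MG132 at 30 µM as the positive control and 0% = DMSO.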 The following applies: HeLa Hsp70 promoter luciferase reporter, at 10 µM, hits give high values, scaled: vehicle 0, proteasome-inhibitor control 100%. (A reporter such as luciferase makes a cellular process visible.)
Regarding `CCN1CCN(C(=O)CN(C)S(=O)(=O)c2ccc3ccccc3c2)CC1`, the activation is -0.21%. Then `Cc1ccc(C(=O)NCC(=O)O)s1`, with 0.11%. Then `COCc1c(C(=O)OCc2c(C)noc2C)oc2ccccc12`, with 0.25%. Next, `CSCCC(=O)N1CCCC(CNC(=O)c2ccccc2Cl)C1` (stereo not drawn): -0.44%; `Fc1ccccc1CNC(=S)Nc1ccc(Cl)cc1`: -0.2%.

As to `CC1CN/C(=C\C(=O)c2ccc(Br)cc2)C(=O)N1` (stereo not drawn), the activation is -0.31%. For the molecule `O=C(COC(=O)CCc1ccc(S(=O)(=O)N2CCOCC2)cc1)Nc1cccc(Cl)c1`, the activation is -0.33%. With `OCCC1CN(Cc2cccc(O)c2)CCN1CCc1ccccc1` (stereo not drawn), the activation was 0.03%. Then `COC(=O)C1=CN(Cc2ccc(OC)c(OC)c2)C=C(C(=O)OC)C1c1cccs1`, with -0.18%.

Regarding `COc1ccccc1C(=O)CSc1cccc[n+]1[O-]`, the activation is 0.19%.

Take `O=C1NC2(CCCCCC2)C(=O)N1CCS(=O)(=O)Oc1ccccc1`: the activation is -0.27%. With `Cc1cc(Cl)ccc1OCCCC(=O)NCc1ccncc1`, the activation is 0.28%. For the molecule `Cc1cccc(NC(=O)Cn2c(=O)n(Cc3ccccc3)c(=O)c3c(C)c(C)sc32)c1`, the activation is -0.2%.

For `Cc1ccc(NC(=S)N(CCCN2CCCC2)Cc2cccn2Cc2ccc(Cl)cc2)cc1`, the activation is 0.2%. As for `CCCC1CCC(=NNC(=S)NCCc2ccccc2)CC1` (stereo not drawn), the activation was -0.28%.

In the case of `O=Cc1cn(Cc2ccccc2)nc1-c1cccnc1`, the activation is -0.04%. As for `COc1ccc(-c2nc(N)sc2C2(O)C(=O)Nc3c(Br)cc(F)cc32)cc1OC` (stereo not drawn), the activation was -0.09%.

For the molecule `CCOCCCNC(=O)C(NC(=O)c1ccccc1O)c1ccccc1` (stereo not drawn), the activation was -0.12%.

As for `CCOc1ccc(NC(=O)C2CC(=O)N=C(N)S2)cc1` (stereo not drawn), the activation is -0.33%. Next, `CCOC(=O)NC(=O)CSc1nnc(SCCC(=O)O)s1`: -0.37%. As for `C/C(=N\Nc1ncc(Cl)cc1Cl)c1cccs1`, the activation was -0.17%. With `CC1CCN(C(=S)c2cccc([N+](=O)[O-])c2)CC1`, the activation is -0.04%.

`COc1cccc(OCc2cc(/C=N/NC(=O)c3nc(Cl)c(Cl)c(N)c3Cl)ccc2OC)c1`: the activation is -0.07%. Next, `CC(C)NC(=O)NC(=O)CSc1nnc(-c2ccccc2F)n1N`: 0.03%; `Cc1ccccc1NC(=O)Cn1c(=O)n(CC2CCCO2)c(=O)c2ccccc21` (stereo not drawn): -0.17%. Then `COC(=O)CN1C(=S)N(c2ccccc2)C(=O)C1CC(=O)Nc1ccc(Cl)cc1` (stereo not drawn), with -0.13%; and `CCCOC1CCCN(Cc2cn(C)nc2-c2ccccc2F)C1` (stereo not drawn), with -0.04%.

As to `O=C(NNC(=S)Nc1ccc(Br)cc1Cl)c1ccco1`, the activation was -0.21%. Consider `COc1ccc2c(c1)CCC/C2=N\OC(=O)c1ccccc1F`, for which the activation was 0.09%.

`O=S(=O)(N1CCCCC1)N1CCNCC1`: the activation is -0.19%. Next, `CC(C)C(=O)Nc1c(O)c2ccccc2[nH]c1=O`: -0.15%; `OCCC1CN(Cc2cnc(-c3ccccc3)s2)CCN1CCc1ccccc1` (stereo not drawn): 0.55%; `COCCn1c(C)cc(C(=O)CSc2nc3ccccc3c(=O)n2C(C)COC)c1C` (stereo not drawn): 8.58% (active). Turning to `CCSC1=NCCN1S(=O)(=O)c1ccc(F)cc1`, the activation was -0.26%. Then `COc1ccc(C)cc1S(=O)(=O)N(CC(=O)Nc1cccc([N+](=O)[O-])c1)c1ccc(C)cc1`, with -0.49%. Then `CCC(=O)c1ccc(OCC(O)Cn2nc(C)c(C(C)=O)c2C)cc1` (stereo not drawn), with 0%; and `Cc1ccccc1N1C(=O)C(Oc2ccc(Cl)cc2)C1CNCC1CCCO1` (stereo not drawn), with -0.08%. Then `CC(=C/c1ccccc1)/C=N/NC(=O)c1cc(C)oc1C`, with 0%. Consider `NS(=O)(=O)c1cccnc1Nc1cccc(Cl)c1`, for which the activation is 0.75%. With `Fc1cccc(Cc2noc(CN3CCN(c4cnccn4)CC3)n2)c1`, the activation was 0.1%. Next, `Cc1ccc(C)c(-n2cc(CN3CCN(C(=O)c4ncn[nH]4)CC3)c(-c3ccccc3)n2)c1`: -0.1%; `CCC(C)(C(=O)Nc1ccccc1C)N(C(=O)CNC(C)=O)c1ccc(C)cc1` (stereo not drawn): -0.25%. Take `CCCNCc1cc(OCC)c(OCC(=O)Nc2ccccc2)cc1Br`: the activation was -0.15%. `COc1ccc(NC(=S)NCCNC(C)=O)cc1`: the activation was 0.67%. For the molecule `Cc1cc(C)n2nc(SCC(=O)NC(=O)NCc3ccco3)nc2n1`, the activation was -0.06%. Next, `N#C/C(=C/c1ccc(N2CCOCC2)o1)C(=O)N1CCOCC1`: -0.09%.

As for `O=S(=O)(ON(c1ccccc1)S(=O)(=O)c1ccccc1)c1ccccc1`, the activation was -0.24%. Next, `CCC(=O)OCc1c(C(F)(F)F)nn(C)c1Oc1cccc(C(F)(F)F)c1`: -0.27%; `CCN(CC)CCN(C(=O)c1cccc([N+](=O)[O-])c1)c1nc2ccc(OC)cc2s1`: -0.15%. Then `COc1ccc2c(CC(=O)OCC(=O)Nc3ccccc3[N+](=O)[O-])coc2c1`, with -0.38%; and `Cc1ccc(N(Cc2cc3ccccc3[nH]c2=O)C(=O)c2cccs2)cc1`, with -0.18%; and `O=C(CCCN1C(=O)/C(=C/c2ccccc2)SC1=S)Nc1ccc(O)cc1`, with -0.12%. Next, `Cc1ccc(-n2c(SCC(=O)N3c4ccccc4Sc4ccccc43)nnc2-c2ccncc2)cc1`: -0.33%; `CC1Cc2ccccc2N1C(=O)CSc1nnc(-c2ccc(S(=O)(=O)N3CCCC3)cc2)n1C` (stereo not drawn): 0.16%; `Cc1cc(C)cc(NC(=O)c2cccc(NC(=O)C3C4CC5OC(=O)C3C5C4)c2)c1` (stereo not drawn): 0.09%.

As for `O=C(CC(=O)N/N=C\c1ccc(F)cc1)NCCc1ccccc1`, the activation was -0.23%. Consider `CC[C@H]1OC(=O)[C@H](C)[C@@H](O[C@H]2C[C@@](C)(OC)[C@@H](O)[C@H](C)O2)[C@H](C)[C@@H](O[C@@H]2O[C@H](C)C[C@H](N(C)C)[C@H]2O)[C@](C)(O)C[C@@H](C)[C@@H]2N[C@@H](COCCOC)O[C@H]([C@H]2C)[C@]1(C)O`, for which the activation is -0.19%.

For the molecule `Cc1cc(NC(C)C)n2c(nc3ccccc32)c1C#N`, the activation is -0.27%. Then `COc1ccc(CC(=O)Nc2cc(S(=O)(=O)N3CCCCC3)ccc2N2CCN(C)CC2)cc1`, with -0.39%; and `CC(NC(=O)CC1SC(N)=NC1=O)c1ccccc1` (stereo not drawn), with -0.02%; and `CCOc1ccc(-c2n[nH]c(C)c2-c2ccccn2)c(O)c1`, with -0.39%. As to `Cc1cc(C)c2[nH]c(=O)c(CN(Cc3ccccc3)C(=S)NCCCN(C)C)cc2c1`, the activation is -0.22%. Then `COc1ccccc1C(c1nnnn1CC1CCCO1)N1CCN(c2ccccc2)CC1` (stereo not drawn), with -0.43%; and `COc1cccc(-c2nn(-c3ccccc3)cc2/C=C(\C#N)C(=O)NCCCn2ccnc2)c1`, with -0.06%. Then `COc1ccc(/C=N/N=C/c2c[nH]c(=O)c(C#N)c2Nc2ccccc2)cc1`, with -0.38%; and `NNC(=O)c1cnn(-c2ccccc2)c1C(F)(F)F`, with 0.08%; and `CCCC1NC(=S)NC(C)=C1C(C)=O` (stereo not drawn), with -0.09%.

With `O=C(CC1C(=O)NCCN1Cc1ccc(-c2ccccc2)cc1)NCc1ccncc1` (stereo not drawn), the activation was -0.07%.

Turning to `Cc1nc(S(=O)(=O)c2ccc(Br)cc2)nc2c1CCC2`, the activation is -0.24%.

`CC(=O)N1CCN(CC(=O)Nc2ccc(SC(F)F)cc2)CC1`: the activation was -0.16%.

In the case of `Cc1ccnc(SCC(N)=O)n1`, the activation was -0.02%. Then `CC(OC(=O)c1ccccc1OCc1ccc(Cl)cc1)C(N)=O` (stereo not drawn), with -0.14%; and `Cc1ccc(N(CC(=O)Nc2cc(C)cc(C)c2)S(=O)(=O)c2cccc3nonc23)cc1`, with -0.31%; and `O=C(Nc1nc(-c2cccnc2)cs1)c1ccccc1F`, with 0.2%. Then `NS(=O)(=O)c1ccc(CCNC(=S)Nc2ccc(S(N)(=O)=O)cc2)cc1`, with 0.04%; and `C/C(=N/OC(=O)c1c(-c2c(F)cccc2Cl)noc1C)c1cnccn1`, with -0.36%. In the case of `Cc1cccc(NC(=S)Nc2ccc3cn[nH]c3c2)c1`, the activation was -0.39%. As for `O=C(Nc1ccccc1Cl)c1ccc2nsnc2c1`, the activation is 0.16%. Next, `CCOC(=O)c1c(NC(=S)NC(=O)/C=C/c2cccs2)sc(C)c1C`: -0.28%; `CCN(CC)Cc1nc2sc(C)c(C)c2c(=O)[nH]1`: -0.4%; `Cc1cc(C)n(CC(=O)Nc2ccc([N+](=O)[O-])cc2)n1`: -0.28%. Next, `COCC(C)n1c(C)cc(C(=O)CSc2cc(C)c3ccccc3n2)c1C` (stereo not drawn): -0.27%; `C/C(=N\NC(=O)CNc1cccc2ccccc12)c1ccc(Br)s1`: -0.39%; `CSCCC(NC(=O)COc1ccccc1)C(=O)Nc1ccc(C)cc1` (stereo not drawn): -0.22%. In the case of `CC(=O)Nc1ccc(OCC(=O)NCc2ccc(C)cc2)cc1`, the activation was -0.17%.

As for `CC(=O)c1ccc(NC(=S)N(Cc2ccccc2)C(C)C2CC2)cc1` (stereo not drawn), the activation is -0.19%. Regarding `CC1CC(C)(C)NC(=S)N1CCC(=O)N1CCN(Cc2ccccc2)CC1` (stereo not drawn), the activation was -0.64%. Next, `O=C(COc1ccc(Cl)cc1[N+](=O)[O-])N1CCCCC1`: 0.04%.

The values are drawn from PubChem BioAssay AID1203 (The Scripps Research Institute Molecular Screening Center, 2008).
